Test results: PubChem BioAssay (NCATS)
A number with no mark means an inactive call. Records with an inconclusive call do not appear. Active and inactive are the calls of the source. The call rests on the fitted dose curve; in most records, active means well fitted curve in the direction sought with a large enough effect; inconclusive means small, poorly fitted or top-dose-only effect, or another doubt; inactive means no such curve, though single readings can be large; an effect the other way counts as inactive or inconclusive.

Test: qHTS assay for measurement of the activity of small molecule inhibitors on Zika virus induced Caspase-3 activity in human astrocytoma cells (AID 1224859);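 further: plate controls were ZIKV-infected untreated cells for no effect and uninfected cells for full effect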
Conditions: SNB-19 ZIKV-induced caspase-3/7, luminescence, 6 h; series mostly up to 45.7 µM; activity change, negative = inhibition: at the top concentration
Summary of the method: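 A cell-based luminescent caspase-3/7 assay used SNB-19 cells infected with ZIKV (2 FFU/cell) for 6 h following 1 h compound pretreatment.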

Row | SMILES | outcome | activity change, negative = inhibition [%]
1 | CC(C)(C(=O)O)c1ccc(C(O)CCCN2CCC(C(O)(c3ccccc3)c3ccccc3)CC2)cc1 (stereo not given) | inactive | 
2 | O=C(O)Cc1sc(-c2ccccc2)nc1-c1ccc(Cl)cc1 |  | 3.55
3 | [O-][n+]1cccc(CO)c1 |  | 19.4
4 | C[C@]12CC[C@@H]3c4ccc(O)cc4CC[C@H]3[C@@H]1CCC2=O | inactive | 
5 | CN1[C@@H]2CC[C@H]1CC(OC(=O)C(O)c1ccccc1)C2 (stereo not given in full) |  | -4.31
6 | O=C1c2c(O)cccc2Cc2cccc(O)c21 |  | -1.42
7 | NC(=O)c1ncn([C@@H]2O[C@H](CO)[C@@H](O)[C@H]2O)n1 | inactive | 
8 | C[C@]12C[C@H](O)[C@H]3[C@@H](CCC4=CC(=O)CC[C@@]43C)[C@@H]1CC[C@@H]2C(=O)CO | inactive | 
9 | CC(C)C(=O)c1c(C(C)C)nn2ccccc12 | inactive | 
10 | CC(C)c1c(C(=O)Nc2ccccc2)c(-c2ccccc2)c(-c2ccc(F)cc2)n1CC[C@@H](O)C[C@@H](O)CC(=O)O |  | 7.6
11 | CCN(CC)CCOC(=O)C1(C2CCCCC2)CCCCC1 | inactive | 
12 | CN(C)CCOC(C)(c1ccccc1)c1ccccn1 (stereo not given) | inactive | 
13 | c1ccc2c(CC3=NCCN3)cccc2c1 |  | 3.68
14 | CC/C=C(\C(=O)N[C@@H]1C(=O)N2C(C(=O)OCOC(=O)C(C)(C)C)=C(COC(N)=O)CS[C@H]12)c1csc(N)n1 | inactive | 
15 | COc1ccc2cc1Oc1cc3c(cc1OC)CC[N+](C)(C)[C@H]3Cc1ccc(cc1)Oc1c(OC)c(OC)cc3c1[C@@H](C2)[N+](C)(C)CC3 |  | -12.1
16 | CC(CN1c2ccccc2Sc2ccccc21)N(C)C (stereo not given) | inactive | 
17 | CCN(CC)CCCC(C)Nc1c2ccc(Cl)cc2nc2ccc(OC)cc12 (stereo not given) |  | -26
18 | CC(C)(C)c1onc(OCP(=O)(O)O)c1CC(N)C(=O)O (stereo not given) | inactive | 
19 | CN(C)CC[C@@H](c1ccc(Cl)cc1)c1ccccn1 | inactive | 
20 | Cc1cc(N)c2ccccc2[n+]1CCCCCCCCCC[n+]1c(C)cc(N)c2ccccc21 |  | -10.9
21 | CN(C)CCCN1c2ccccc2Sc2ccc(Cl)cc21 | inactive | 
22 | C[C@H](NC(CCc1ccccc1)C(=O)O)C(=O)N1CCC[C@H]1C(=O)O (stereo not given in full) |  | -5.84
23 | OCc1cc(C(O)CNCCCCCCOCCCCc2ccccc2)ccc1O (stereo not given) | inactive | 
24 | CC(C)NC[C@H](O)c1ccc(O)c(O)c1 | inactive | 
25 | CC1=C(/C=C/C(C)=C/C=C/C(C)=C/C(=O)O)C(C)(C)CCC1 | inactive | 
26 | Nc1nc2c(ncn2CCC(CO)CO)c(=O)[nH]1 |  | -9.03
27 | Cc1cc(O)cc2c1O[C@](C)(CCC[C@H](C)CCC[C@H](C)CCCC(C)C)CC2 |  | -9.07
28 | O=C1NS(=O)(=O)c2ccccc21 |  | -3.25
29 | Nc1ncnc2c1ncn2[C@@H]1O[C@H](CO)[C@@H](O)[C@H]1O | inactive | 

Test: qHTS assay to identify small molecule inhibitors of chordoma cells - UCH-1 (AID 1259355); further: on the % scale 0 is the no-effect control and ±100 the full control effect; nearly all actives have a fitted effect of over 55% in size
Conditions: UCH-1 chordoma viability, CellTiter-Glo, 48 h, combination, with auranofin plus four topoisomerase inhibitors; series mostly up to 46.1 µM; activity, negative = inhibition: at the top concentration
Summary of the method: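 Screening used approved and investigational drugs in 15-point titration against 800 seeded cells per well. A fixed combination of auranofin with camptothecin, doxorubicin, rubitecan and topotecan followed compound addition, and growth was scored by CellTiter-Glo after 48hr.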

Row | SMILES | activity, negative = inhibition [%]
30 | Nc1ccc(S(=O)(=O)Nc2nccs2)cc1 | -24.6
31 | O=C1Nc2ccc(Cl)cc2[C@@](C#CC2CC2)(C(F)(F)F)O1 | 12.6
32 | Cc1cc(C(C#N)c2ccc(Cl)cc2)c(Cl)cc1NC(=O)c1cc(I)cc(I)c1O (stereo not given) | -0.718
33 | COc1ccc2[nH]c(S(=O)Cc3ncc(C)c(OC)c3C)nc2n1 (stereo not given) | -3.01

Test: qHTS assay to identify small molecule inhibitors of chordoma cells - UCH-2 (AID 1259356); further: on the % scale 0 is the no-effect control and ±100 the full control effect
Conditions: UCH-2 chordoma viability, CellTiter-Glo ATP luminescence, 48 h; series mostly up to 46.1 µM; activity change, negative = inhibition: at the top concentration

Row | SMILES | activity change, negative = inhibition | outcome
34 | O=C(O)Cc1sc(-c2ccccc2)nc1-c1ccc(Cl)cc1 | -3.01% | 
35 | [O-][n+]1cccc(CO)c1 | 5.61% | 
36 | CN1[C@@H]2CC[C@H]1CC(OC(=O)C(O)c1ccccc1)C2 (stereo not given in full) |  | inactive
37 | O=C1c2c(O)cccc2Cc2cccc(O)c21 | 3.68% | 
38 | NC(=O)c1ncn([C@@H]2O[C@H](CO)[C@@H](O)[C@H]2O)n1 | 10.1% | 
39 | C[C@]12C[C@H](O)[C@H]3[C@@H](CCC4=CC(=O)CC[C@@]43C)[C@@H]1CC[C@@H]2C(=O)CO | -1.33% | 
40 | c1ccc2c(CC3=NCCN3)cccc2c1 | -20.8% | 
41 | COc1ccc2cc1Oc1cc3c(cc1OC)CC[N+](C)(C)[C@H]3Cc1ccc(cc1)Oc1c(OC)c(OC)cc3c1[C@@H](C2)[N+](C)(C)CC3 | 1.2% | 
42 | Nc1ccc(S(=O)(=O)Nc2nccs2)cc1 | 2.41% | 
43 | CC(CN1c2ccccc2Sc2ccccc21)N(C)C (stereo not given) | 25.6% | 
44 | O=C1Nc2ccc(Cl)cc2[C@@](C#CC2CC2)(C(F)(F)F)O1 | 7.26% | 
45 | Cc1cc(C(C#N)c2ccc(Cl)cc2)c(Cl)cc1NC(=O)c1cc(I)cc(I)c1O (stereo not given) | 7.88% | 
46 | CCN(CC)CCCC(C)Nc1c2ccc(Cl)cc2nc2ccc(OC)cc12 (stereo not given) | -0.786% | 
47 | COc1ccc2[nH]c(S(=O)Cc3ncc(C)c(OC)c3C)nc2n1 (stereo not given) | -15% | 
48 | Cc1cc(N)c2ccccc2[n+]1CCCCCCCCCC[n+]1c(C)cc(N)c2ccccc21 | 10.3% [at 20.6 µM] | 
49 | CN(C)CCCN1c2ccccc2Sc2ccc(Cl)cc21 | -19.6% | 
50 | OCc1cc(C(O)CNCCCCCCOCCCCc2ccccc2)ccc1O (stereo not given) | -16.6% | 
51 | CC1=C(/C=C/C(C)=C/C=C/C(C)=C/C(=O)O)C(C)(C)CCC1 | 0.339% | 
52 | Nc1nc2c(ncn2CCC(CO)CO)c(=O)[nH]1 | -1.8% | 
53 | Cc1cc(O)cc2c1O[C@](C)(CCC[C@H](C)CCC[C@H](C)CCCC(C)C)CC2 | -4.13% | 
54 | O=C1NS(=O)(=O)c2ccccc21 | 7.3% | 
55 | Nc1ncnc2c1ncn2[C@@H]1O[C@H](CO)[C@@H](O)[C@H]1O | 6.77% | 
